Data on five compounds can be found in PubChem BioAssay AID602450 (National Center for Advancing Translational Sciences (NCATS), 2012).

Molecules are shown by their SMILES. Activity calls are given as the source filed them. The call rests on the fitted dose curve.

A short description of this test: qHTS Assay for Inhibitors of Influenza NS1 Protein Function: Viral Replication TCID50 SAR for Probe. The following applies: Influenza virus replication in cells, TCID50 titer reduction. The source says:
Influenza is a world-wide public health problem and emerging forms of the virus have the potential to cause a pandemic of equal or greater magnitude to the outbreaks recorded in 1918, 1957 or 1968. Vaccine development is proceeding and there also exist two classes of anti-influenza compounds. However these therapeutic modalities are neither fully effective nor widely enough available to fulfill global needs. In addition their potential usefulness against newly emergent strains is not known. Efforts are needed to develop novel agents against influenza virus, including broad-spectrum agents. Identification of small molecules that inhibit NS1 function either directly or by interfering with specific cellular pathways may be a key to increasing our defense against the virus.
We have miniaturized and optimized a cell based assay in which NS1 from influenza A is expressed in the budding yeast S. cerevisiae. NS1 is a multi-functional protein that counters the host innate immune response and facilitates viral versus cellular gene expression. Expression of NS1 causes a pronounced slow growth phenotype in yeast due to its intrinsic molecular activities. Small molecules that suppress the slow growth phenotype can be identified by a straightforward growth recovery assay using optical density (OD) as the measurement. The same yeast strain not expressing NS1 was used as positive control in the yeast growth recovery assay.
Hits resulting from this primary screen and other follow-up screens, were tested in two concentrations in this viral replication assay.
NIH Chemical Genomics Center [NCGC]
NIH Molecular Libraries Probe Centers Network [MLPCN]
Assay Submitter (PI): Daniel Engel, University of Virgina
Cell monolayers were infected at an m.o.i. of 0.1 for 48 h in the presence or absence of the compound, which was added at the beginning of infection. Virus titres were determined by TCID50 analysis (Reed, L. J. & Muench, H. (1938). A simple method of estimating fifty per cent endpoints. Am J Epidemiol 27, 493-497).
On to `Cc1ccc(-n2nc(C)c3c(-c4ccc(O)c(O)c4)c(C#N)c(N)nc32)cc1C`, for which the Potency is 234 nM (active).
With `COc1cc(-c2ccnc3c2c(C)nn3-c2cccc(C(F)(F)F)c2)ccc1O` the figure was 82.7 nM (active); with `COc1cc(-c2ccnc3c2c(C)nn3-c2ccc(C(F)(F)F)cc2)ccc1O`, 155 nM (active).
Consider `Cc1nn(-c2ccc(Cl)cc2)c2nc(N)c(C#N)c(-c3ccc(O)c(O)c3)c12`, for which the Potency is 279 nM (active).
With `COc1cc(-c2c(C#N)c(N)nc3c2c(C)nn3-c2ccc(F)cc2)ccc1O` the figure was 101 nM (active).
